# Experimental data taken from PubChem BioAssay.
# “And” between values parts separate entries of the source, which are not always exact repeats. Identical values can stand only once. Inconclusive results are not listed. The source made the active and inactive calls.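 How the source made its calls, unless noted: active means at least 20% inhibition of 6-phosphogluconate dehydrogenase activity; inactive means the rest.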
# How the values were obtained:
# [1] = hESC survival regulators, cell-based (AID 493140; call rule not given here;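 further: cells exposed to compounds for four days before counting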); conditions: human embryonic stem cell survival screen; stronger effect = higher value
# [2] = liver-stage malaria parasite growth inhibition, primary screen, cell-based, HepG2, luciferase luminescence, HepG2 viability (AID 624349; in the data active means parasite load remaining mostly below about 12%, no sharp cut-off; inactive means mostly above about 10%;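 further: 100% = mean of DMSO negative control wells on the same plate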); conditions: P. berghei liver stage in HepG2, luciferase luminescence, concentration not given here; parasite load remaining: stronger effect = lower value; viability: measured here: HepG2 viability without parasites
# [3] = target: 6-phosphogluconate dehydrogenase, decarboxylating (Homo sapiens) (UniProt P52209); assay: 6PGD enzyme inhibitors, primary screen, biochemical, human, recombinant enzyme, NADPH absorbance (AID 1159550); conditions: recombinant 6PGD, NADPH absorbance 341 nm; at 10 µM; stronger effect = higher value
# [4] = growth inhibition of DIPG glioma cells, dose response, cell-based, SU-DIPG-XIII, MIPE4.0, CellTiter-Glo, qHTS (AID 1347061; cut-off not given, nearly all actives have AC50 up to about 37 µM;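 further: cells exposed to compound for 48 hours before readout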); conditions: SU-DIPG-XIII viability, CellTiter-Glo ATP luminescence
# [5] = growth inhibition of DIPG glioma cells, dose response, cell-based, JHH-DIPG-1, MIPE4.0, CellTiter-Glo, qHTS (AID 1347062; cut-off not given, nearly all actives have AC50 up to about 27 µM;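 on AC50: cells exposed to compound for two days before readout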); conditions: JHH-DIPG-1 viability, CellTiter-Glo ATP luminescence
# [6] = growth inhibition of DIPG glioma cells, dose response, cell-based, SU-DIPG-IV, MIPE4.0, CellTiter-Glo, qHTS (AID 1347063; cut-off not given, nearly all actives have AC50 up to about 30 µM;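 further: compound exposure lasted 48 hours before the viability readout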); conditions: SU-DIPG-IV viability, CellTiter-Glo ATP luminescence
# [7] = sensitizers of A549 cells to miR-34 induction, primary screen, imaging, A549 dox-inducible miR-34, nuclei and caspase counts (AID 1347080;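 active means compounds whose cell count with miR-34 switched on is under 0.7 times the count with it off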); conditions: A549 miR-34 inducible, Hoechst nuclei count, 48 h
# [8] = survival rescue of mitochondrial mutant cells in low glucose, primary screen, MELAS cybrids, Rieske KO mouse fibroblasts, CellTiter-Glo (AID 1508586;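 active means mean z-score across replicates of 1.96 or higher in either the MELAS or the Rieske mutant cell line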;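 further: z relative to plate mean and SD of compound and empty wells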)
# [9] = target: NAD(+) hydrolase SARM1 (Homo sapiens) (UniProt Q6SZW1); assay: SARM1 TIR NADase inhibitors, cell lysate, NAD-Glo luminescence (AID 1508614;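 active means compound whose remaining NAD level is above about 45 nM, limit read from the data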); conditions: SAM-TIR HEK293T lysate NADase, at 1 µM, stronger effect = higher value
# [10] = target: Mitogen-activated protein kinase 7 (Homo sapiens) (UniProt Q13164); assay: ERK5 transactivation activators in reporter cells, primary screen, cell-based, HTS (AID 1508626;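 active means luciferase signal above three times the same-plate solvent-only control wells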;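 further: luciferase driven by Gal4-ERK5 fusion binding five Gal4 sites before minimal TATA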); conditions: HeLa Gal4-ERK5 transactivation, 18 h, at 5 µM, stronger effect = higher value
# [11] = viability rescue of complex I mutant cybrids, primary screen, cell-based, galactose medium, ATP luminescence (AID 1645843;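 active means z-score of at least 1.8 in each of two replicates, scored against plate mean and spread of sample wells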;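 further: positive z means more ATP and so rescue of galactose-driven cybrid death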); conditions: complex I mutant cybrid cells, 72 h, stronger effect = higher value
# [12] = stronger effect = lower value, cell number ratio, induced over uninduced
# [13] = measured here: relative caspase fold change +Dox/-Dox
# [14] = measured here: total cells with miR-34 induction, stronger effect = lower value
# [15] = measured here: total cells without miR-34 induction
# [16] = MELAS cybrid survival, CellTiter-Glo 48 h, stronger effect = higher value
# [17] = Rieske KO mouse fibroblast survival, CellTiter-Glo 72 h
# NAD(+) hydrolase SARM1 (Homo sapiens), sequence (Q6SZW1 whole entry, looked up, the tested form may be a part): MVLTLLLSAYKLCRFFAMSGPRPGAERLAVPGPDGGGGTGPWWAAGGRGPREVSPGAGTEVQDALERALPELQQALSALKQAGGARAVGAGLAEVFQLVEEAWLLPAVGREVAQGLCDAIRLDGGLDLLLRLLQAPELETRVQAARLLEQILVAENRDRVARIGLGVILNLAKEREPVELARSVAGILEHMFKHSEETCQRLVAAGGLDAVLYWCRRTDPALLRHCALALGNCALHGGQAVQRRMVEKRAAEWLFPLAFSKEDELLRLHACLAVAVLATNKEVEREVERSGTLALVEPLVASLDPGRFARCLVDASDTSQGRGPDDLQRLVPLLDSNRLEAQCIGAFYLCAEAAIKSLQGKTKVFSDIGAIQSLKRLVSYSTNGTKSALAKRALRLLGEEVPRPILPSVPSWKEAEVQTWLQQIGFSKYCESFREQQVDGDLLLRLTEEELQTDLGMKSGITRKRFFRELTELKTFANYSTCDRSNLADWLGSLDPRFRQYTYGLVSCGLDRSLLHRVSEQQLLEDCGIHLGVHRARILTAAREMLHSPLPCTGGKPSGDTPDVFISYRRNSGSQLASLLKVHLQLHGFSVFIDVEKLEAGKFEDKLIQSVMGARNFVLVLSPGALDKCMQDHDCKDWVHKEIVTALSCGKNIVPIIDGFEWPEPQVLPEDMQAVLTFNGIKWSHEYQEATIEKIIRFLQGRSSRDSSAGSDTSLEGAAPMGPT
# Mitogen-activated protein kinase 7 (Homo sapiens), sequence (Q13164 whole entry, looked up, the tested form may be a part): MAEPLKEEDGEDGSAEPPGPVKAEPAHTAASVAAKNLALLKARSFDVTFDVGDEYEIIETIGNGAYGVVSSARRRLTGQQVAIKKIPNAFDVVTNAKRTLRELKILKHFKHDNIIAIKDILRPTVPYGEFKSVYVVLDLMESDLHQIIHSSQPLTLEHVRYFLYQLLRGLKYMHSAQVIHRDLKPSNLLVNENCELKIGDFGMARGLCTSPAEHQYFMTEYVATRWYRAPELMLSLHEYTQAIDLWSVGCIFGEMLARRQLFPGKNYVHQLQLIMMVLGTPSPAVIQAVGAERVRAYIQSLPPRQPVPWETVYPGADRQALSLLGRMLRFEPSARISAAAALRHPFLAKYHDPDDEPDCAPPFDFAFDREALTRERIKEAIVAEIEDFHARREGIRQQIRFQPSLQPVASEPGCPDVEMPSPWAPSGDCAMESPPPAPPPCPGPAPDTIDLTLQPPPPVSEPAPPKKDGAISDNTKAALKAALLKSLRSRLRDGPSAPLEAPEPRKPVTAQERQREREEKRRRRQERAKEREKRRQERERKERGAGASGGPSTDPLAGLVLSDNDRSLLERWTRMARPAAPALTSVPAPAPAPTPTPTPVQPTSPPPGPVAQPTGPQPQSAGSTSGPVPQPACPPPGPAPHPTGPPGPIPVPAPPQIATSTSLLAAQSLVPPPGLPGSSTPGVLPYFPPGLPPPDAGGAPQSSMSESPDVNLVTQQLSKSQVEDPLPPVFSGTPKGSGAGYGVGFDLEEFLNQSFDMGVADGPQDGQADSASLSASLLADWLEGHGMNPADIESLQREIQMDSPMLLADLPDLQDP
# 6-phosphogluconate dehydrogenase, decarboxylating (Homo sapiens), sequence (P52209 whole entry, looked up): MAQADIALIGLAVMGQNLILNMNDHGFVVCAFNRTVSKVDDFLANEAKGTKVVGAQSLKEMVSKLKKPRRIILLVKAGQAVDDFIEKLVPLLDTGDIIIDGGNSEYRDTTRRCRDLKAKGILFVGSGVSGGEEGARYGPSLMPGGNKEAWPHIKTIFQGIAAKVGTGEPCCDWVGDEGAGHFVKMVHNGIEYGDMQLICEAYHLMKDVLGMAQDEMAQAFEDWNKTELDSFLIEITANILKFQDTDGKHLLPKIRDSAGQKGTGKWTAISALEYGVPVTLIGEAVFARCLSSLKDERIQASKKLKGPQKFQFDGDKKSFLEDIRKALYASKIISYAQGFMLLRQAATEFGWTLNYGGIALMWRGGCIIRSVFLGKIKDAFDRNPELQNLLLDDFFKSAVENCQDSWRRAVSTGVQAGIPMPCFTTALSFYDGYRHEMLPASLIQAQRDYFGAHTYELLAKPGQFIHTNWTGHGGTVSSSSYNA
smiles,measurement,setting,value
C[C@H]1C[C@H]2[C@@H]3CCC4=CC(=O)C=C[C@]4(C)[C@@]3(F)[C@@H](O)C[C@]2(C)[C@@]1(O)C(=O)CO,survival,[1],9.67 (inactive)
same,parasite load remaining,[2],183% (inactive) and 101% (inactive)
same,viability,[2],104% and 71.8%
same,inhibition,[3],-0.85% (inactive)
same,outcome,[4],inactive
same,outcome,[5],inactive
same,outcome,[6],inactive
same,fold change,[7]; [12],0.813 (inactive)
same,fold change,[7]; [13],1.45
same,cell count,[7]; [14],6320
same,cell count,[7]; [15],7770
same,z-score,[8]; [16],-0.582 (inactive)
same,z-score,[8]; [17],-0.299
same,remaining NAD,[9],10 nM (inactive)
same,luciferase signal,[10],80 AU (inactive)
COC1=C(OC)C(=O)C(C/C=C(\C)CC/C=C(\C)CC/C=C(\C)CC/C=C(\C)CC/C=C(\C)CC/C=C(\C)CC/C=C(\C)CC/C=C(\C)CC/C=C(\C)CCC=C(C)C)=C(C)C1=O,inhibition,[3],-47.9% (inactive)
same,outcome,[4],inactive
same,outcome,[5],inactive
COc1cc([C@@H]2c3cc4c(cc3[C@H](O)[C@H]3COC(=O)[C@@H]23)OCO4)cc(OC)c1OC,inhibition,[3],1.7% (inactive)
same,AC50,[5],235 nM (active)
same,AC50,[6],37.2 nM (active)
same,luciferase signal,[10],76 AU (inactive)
CCC[C@@H]1C[C@@H](C(=O)N[C@@H]([C@H]2O[C@H](SC)[C@H](O)[C@@H](O)[C@H]2O)[C@H](C)Cl)N(C)C1,parasite load remaining,[2],69.6% (inactive) and 41% (inactive)
same,viability,[2],232% and 102%
same,inhibition,[3],8.56% (inactive)
same,fold change,[7]; [12],0.93 (inactive) and 0.912 (inactive)
same,fold change,[7]; [13],1.22 and 1
same,cell count,[7]; [14],9830 and 9930
same,cell count,[7]; [15],10600 and 10900
same,z-score,[8]; [16],-0.831 (inactive) and -0.519 (inactive)
same,z-score,[8]; [17],-0.0935 and -0.00307
same,remaining NAD,[9],10 nM (inactive)
same,luciferase signal,[10],136 AU (inactive)
same,z-score,[11],-0.225 (inactive) and 0.615 (inactive)
COc1ccc(-c2cc(=O)c3c(O)cc(O[C@@H]4O[C@H](CO[C@@H]5O[C@@H](C)[C@H](O)[C@@H](O)[C@H]5O)[C@@H](O)[C@H](O)[C@H]4O)cc3o2)cc1O,inhibition,[3],7.55% (inactive)
same,outcome,[5],inactive
same,outcome,[6],inactive
same,z-score,[8]; [16],0.526 (inactive)
same,z-score,[8]; [17],0.0112
same,remaining NAD,[9],10 nM (inactive)
same,luciferase signal,[10],80 AU (inactive)
C[C@@H]1[C@H](O)[C@@H](C)/C=C/C=C/C=C/C=C/C=C/C=C/C=C/[C@H](O[C@@H]2O[C@H](C)[C@@H](O)[C@H](N)[C@@H]2O)C[C@@H]2O[C@](O)(C[C@@H](O)C[C@@H](O)[C@H](O)CC[C@@H](O)C[C@@H](O)CC(=O)O[C@H]1C)C[C@H](O)[C@H]2C(=O)O,parasite load remaining,[2],70.3% (inactive)
same,viability,[2],129%
same,inhibition,[3],-10.9% (inactive)
same,AC50,[4],833 nM (active)
same,AC50,[5],1320 nM (active)
same,AC50,[6],6620 nM (active)
same,fold change,[7]; [12],0.894 (inactive)
same,fold change,[7]; [13],1.05
same,cell count,[7]; [14],7670
same,cell count,[7]; [15],8570
same,z-score,[8]; [16],-0.838 (inactive)
same,z-score,[8]; [17],-0.728
same,remaining NAD,[9],10 nM (inactive)
same,luciferase signal,[10],92 AU (inactive)
